Reference: PubChem BioAssay AID1917 (Vanderbilt High Throughput Screening Facility, 2009)
In all, about 3,000 compounds went through this assay and about 1,600 (53%) were called active. About 10% were inconclusive and are not listed. So high a share suggests a set chosen from earlier hits. Only a sample is shown. A number with no mark means an inactive call.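 Rule for the calls: active = Flux at 10 µM at least 3 SD below or above vehicle control mean in one or both replicates; inconclusive = no clear call, values can overlap the other calls; inactive = the rest.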

biological target: ATP-sensitive inward rectifier potassium channel 1 (Homo sapiens) (UniProt P48048); experiment: ROMK channel modulator hit retest, confirmation, cell-based, thallium flux, duplicate, resupplied hits (AID 1917); settings: fluorescence ratio, at 10 µM, active compounds read low
Sequence (P48048 whole entry, looked up): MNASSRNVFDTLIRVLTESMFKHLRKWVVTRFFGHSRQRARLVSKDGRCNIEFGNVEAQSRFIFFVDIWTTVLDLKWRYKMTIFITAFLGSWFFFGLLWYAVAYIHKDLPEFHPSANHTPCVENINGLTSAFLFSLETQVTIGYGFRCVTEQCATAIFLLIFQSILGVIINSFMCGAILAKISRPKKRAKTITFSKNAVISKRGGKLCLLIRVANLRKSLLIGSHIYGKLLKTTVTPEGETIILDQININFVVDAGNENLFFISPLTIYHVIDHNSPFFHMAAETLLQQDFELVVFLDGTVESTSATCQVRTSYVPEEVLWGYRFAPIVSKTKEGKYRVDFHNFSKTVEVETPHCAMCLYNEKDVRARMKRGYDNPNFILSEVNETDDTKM

Structure (SMILES) | normalized thallium flux (F/F0 slope)
Clc1ccc2nc3c(c(-c4ccccc4)c2c1)CNCC3 | 0.0588 (active)
CCCCCCCCCCCCn1ccc(=N)cc1 | 0.0386 (active)
CC1(C)Cc2c(C#N)c(N3CCNCC3)nc(-c3ccco3)c2CS1 | 0.0568 (active)
Cc1cc(C=C2C(=O)NC(=O)NC2=O)c(C)n1-c1ccncc1 | 0.0636 (active)
N#Cc1ccc(Cn2cc(C(=O)c3ccco3)c3ccccc32)cc1 | 0.0753
Cc1nc2ccccn2c1P(=S)(N1CCCCC1)N1CCCCC1 | 0.0668 (active)
NC(=O)Nc1cccc(C(F)(F)F)c1 | 0.0825
COc1ccccc1N=Nc1c(O)[nH]c(=S)[nH]c1=O | 0.0657 (active)
